Data reported in PubChem BioAssay AID1347165 (National Center for Advancing Translational Sciences (NCATS), 2019).
Hit rate of the full screen: of about 220,000 compounds, about 5,700 (2.6%) were called active. Another 18% or so got no clear call; they are omitted. Calls come from the whole dose curve; as a rule, active = well fitted inhibition curve with a large enough effect; inconclusive = small, poorly fitted or top-dose-only effect; inactive = no such curve, though single readings can be large or run the other way. Shown is part of a subset that was picked to be rich in actives. Entries that show only a call come without a potency.
Note: nearly all actives have a fitted effect of over 70% in size.
Potency is the fitted concentration of half-maximal effect.

These molecules were tested against Lysine-specific demethylase 5B (Homo sapiens) (UniProt Q9UGL1) (assay: Primary screen for KDM5B Histone Demethylases FDH-coupled qHTS). Conditions: FDH-coupled NADH fluorescence (FDH is formaldehyde dehydrogenase); series mostly up to 57.7 µM.
Sequence of Lysine-specific demethylase 5B (Homo sapiens) (Q9UGL1 whole entry, looked up): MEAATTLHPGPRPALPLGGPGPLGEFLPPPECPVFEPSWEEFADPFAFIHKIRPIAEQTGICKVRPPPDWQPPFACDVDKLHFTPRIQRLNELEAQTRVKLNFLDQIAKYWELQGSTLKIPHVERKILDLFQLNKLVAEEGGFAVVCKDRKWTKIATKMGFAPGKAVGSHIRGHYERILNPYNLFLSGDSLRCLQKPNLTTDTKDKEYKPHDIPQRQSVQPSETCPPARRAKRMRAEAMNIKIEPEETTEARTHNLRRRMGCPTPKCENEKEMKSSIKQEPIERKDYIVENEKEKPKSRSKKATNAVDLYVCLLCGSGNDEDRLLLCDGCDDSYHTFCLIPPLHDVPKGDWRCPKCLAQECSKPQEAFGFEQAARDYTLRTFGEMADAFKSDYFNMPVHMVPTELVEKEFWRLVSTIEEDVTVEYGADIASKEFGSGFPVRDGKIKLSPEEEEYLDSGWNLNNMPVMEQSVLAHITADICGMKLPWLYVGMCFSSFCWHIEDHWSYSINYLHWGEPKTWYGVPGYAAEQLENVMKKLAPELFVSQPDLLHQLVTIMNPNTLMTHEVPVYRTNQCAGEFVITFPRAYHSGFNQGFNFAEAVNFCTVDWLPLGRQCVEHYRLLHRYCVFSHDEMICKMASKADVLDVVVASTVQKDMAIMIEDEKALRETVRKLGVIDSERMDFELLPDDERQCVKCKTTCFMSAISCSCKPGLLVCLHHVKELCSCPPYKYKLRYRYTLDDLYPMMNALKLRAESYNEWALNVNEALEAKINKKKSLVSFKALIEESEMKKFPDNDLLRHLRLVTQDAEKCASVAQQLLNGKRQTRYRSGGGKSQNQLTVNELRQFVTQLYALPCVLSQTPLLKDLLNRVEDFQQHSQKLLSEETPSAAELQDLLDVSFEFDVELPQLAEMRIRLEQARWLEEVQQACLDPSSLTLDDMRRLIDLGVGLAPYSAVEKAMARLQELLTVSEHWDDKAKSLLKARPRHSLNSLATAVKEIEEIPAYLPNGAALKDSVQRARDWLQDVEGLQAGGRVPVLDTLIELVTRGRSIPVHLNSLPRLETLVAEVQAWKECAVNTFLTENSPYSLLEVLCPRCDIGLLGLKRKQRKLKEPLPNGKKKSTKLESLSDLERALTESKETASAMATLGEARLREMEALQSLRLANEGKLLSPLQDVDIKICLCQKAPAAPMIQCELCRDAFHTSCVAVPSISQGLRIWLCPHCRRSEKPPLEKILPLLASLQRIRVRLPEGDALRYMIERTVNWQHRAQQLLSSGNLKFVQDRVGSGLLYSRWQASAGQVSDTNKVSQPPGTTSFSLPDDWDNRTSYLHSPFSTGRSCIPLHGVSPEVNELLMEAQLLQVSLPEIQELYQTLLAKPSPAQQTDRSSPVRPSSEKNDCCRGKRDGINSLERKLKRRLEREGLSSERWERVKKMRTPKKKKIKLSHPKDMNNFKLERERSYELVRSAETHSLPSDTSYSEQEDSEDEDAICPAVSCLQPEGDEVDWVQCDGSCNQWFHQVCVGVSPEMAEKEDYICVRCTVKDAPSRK
Method in brief: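 Here, H3K4me3 peptide (12.5 µM in substrate mix) is demethylated by KDM5BΔAP, 200 nM final, after 10 min compound exposure. Formaldehyde product is coupled through FDH (0.25 U/mL in mix) to NADH fluorescence; 30-min ΔRFU feeds dose-response curves.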
For CC(C)(C)C(=O)NCCCC(=O)NCc1cccnc1, the Potency was “inactive”. In the case of CC(=O)c1ccc(N2CCN(C(=O)CCNC(=O)Cn3ccc4ccccc4c3=O)CC2)cc1, the Potency is reported as “inactive”. For COc1ccccc1C(=O)N1CCC2(CC1)C(=O)Nc1ccccc12, the Potency was “inactive”. With NC(=O)c1ccc(NC(=O)C2(Cc3nc4ccccc4s3)CCCCC2)cc1 the Potency was “inactive”. For CC(C)NC(=S)N/N=C1\CCc2ccccc21, the Potency was “inactive”. For COCc1noc(-c2ccc(NCCN3CCNC3=O)nc2)n1, the Potency was “inactive”. For Cn1c(=O)c2c(nc(SCC(=O)Nc3ccccc3F)n2Cc2ccccc2)n(C)c1=O, the Potency was “inactive”. With O=C(CSc1ncccn1)c1ccc(F)cc1 the Potency was “inactive”. For CCOc1cc(C)c(Cl)cc1S(=O)(=O)N1CCCCC1C (stereo not drawn), the Potency was “inactive”. CC1CCN(C(=O)CCNc2c(-c3ccc(F)cc3)nc3cnccn23)CC1 was tested, and the Potency was 31.6 µM (active). In the case of Cc1cccc(N2CCN(C(=O)c3cc4n(n3)CC(c3ccc(Cl)cc3)OC4)CC2)c1 (stereo not drawn), the Potency is reported as “inactive”. For Cc1cc2ccccc2n1CCNC(=O)c1ccc(F)cc1, the Potency was “inactive”. With O=C(c1cccc(C(F)(F)F)c1)N1CCC2(CC1)CC(O)CCO2 (stereo not drawn) the Potency was “inactive”. For O=C(CN1CCN(C(=O)c2ccc3ccccc3n2)CC1)NC1CC1, the Potency was “inactive”. In the case of COc1ccc(CNC(=O)c2cc3c(s2)CN(C2CC2)C3)cc1OC, the Potency is reported as 11.2 µM (active). In the case of Cc1nn(-c2ccc(C(C)C)cc2)c(C)c1[C@@H]1C=C[C@@H](NC(=O)Nc2ccccc2)C1, the Potency is reported as “inactive”. In the case of O=C(CNc1nc(Cl)nc2nc[nH]c12)NC1CC1, the Potency is reported as “inactive”. With Cc1cc(NC(=O)CSc2nc(=O)cc(N)n2-c2ccc(F)cc2)no1 the Potency was “inactive”. In the case of CCC(C(=O)Nc1cccc(-c2nc3cccnc3s2)c1C)c1ccccc1 (stereo not drawn), the Potency is reported as “inactive”. COc1cccc(-c2cc(C3CCN(C(=O)Nc4ccccc4Cl)CC3)[nH]n2)c1 was tested, and the Potency was “inactive”. With CC(C)(C)c1nc(C(=O)N2CCOCC2)n2ccccc12 the Potency was 100 µM (active). With O=C(NCc1nnc2n1C(C(=O)NC1CC1)CC2)c1ccncc1 (stereo not drawn) the Potency was “inactive”. For O=C(OCc1ccc(F)cc1)c1cnc2ccccc2n1, the Potency was “inactive”. In the case of O=c1cc(N2CCOCC2)oc2c(Nc3cccc(Cl)c3)nccc12, the Potency is reported as “inactive”. CCN1C(=O)C2CC3(CCN(C(=O)c4nccn4C)CC3)CN2C1=O (stereo not drawn) was tested, and the Potency was “inactive”. With COc1ccc(-c2nc(C(C)C)nc3c2CN(C(=O)c2ccccc2F)CC3)cc1 the Potency was “inactive”. In the case of CC(C)OCCC(=O)N1CCCC(CN2CCN(c3ccccn3)CC2)C1 (stereo not drawn), the Potency is reported as “inactive”. With O=C(Nc1ccc(Cl)cc1)c1nc2c(o1)CCN(Cc1ccsc1)CC2 the Potency was 31.6 µM (active). COC(=O)[C@@H]1Cc2ncn(Cc3ccccc3)c2CN1C(=O)CC(C)(C)C was tested, and the Potency was “inactive”. For O=C(O)CCn1ncc2cc(OC3CCN(C(=O)C4CCCC4)CC3)ccc21, the Potency was “inactive”. For Cc1nc2ccc(C(=O)NCCCOCC3CC3)cc2nc1C, the Potency was “inactive”. With CC1CCCN(CC(=O)Nc2cc(Cl)ccc2Oc2ccccc2)C1 (stereo not drawn) the Potency was “inactive”. With Clc1ccccc1C1(c2ccnc(NCCn3cccn3)n2)CCNCC1 the Potency was 28.2 µM (active). With Cc1ccccc1CN1CCC(N2CCCC(C(=O)NC3CC3)C2)CC1 (stereo not drawn) the Potency was “inactive”. In the case of COc1cccc(-c2cn3c(n2)N(C(=O)Cc2ccccc2)CCC3)c1, the Potency is reported as “inactive”. With Cc1ccc(NC(=O)c2ccoc2)cc1I the Potency was “inactive”. O=C1CCC(C(=O)NCc2ccc(-c3cnc4c(Oc5ccccc5)nccn34)cc2)N1 (stereo not drawn) was tested, and the Potency was 35.5 µM (active). CCC1(C)Cc2nc3sc4c(=O)n(CC(=O)NCc5ccco5)cnc4c3cc2CO1 (stereo not drawn) was tested, and the Potency was “inactive”. In the case of CC/C(=N/N=C(/CC)c1ccccc1)c1ccccc1, the Potency is reported as “inactive”. For Cn1c(=O)[nH]c(=O)c2c1nc(N1CCNCC1)n2CC(N)=O, the Potency was “inactive”. In the case of Cc1nc(C)c(C(=O)C2=C(O)C(=O)N(CCN3CCOCC3)C2c2ccc(C(C)(C)C)cc2)s1 (stereo not drawn), the Potency is reported as “inactive”. O=C(NC1CC1)C1CCCN(c2nc3ncccc3o2)C1 (stereo not drawn) was tested, and the Potency was 35.5 µM (active). With CC(C)c1nnc(NC(=O)c2cc(Cl)c3c(c2)OCCO3)s1 the Potency was “inactive”. c1cncc(CNc2cc(-c3cnc4ccccc4n3)c3cc[nH]c3n2)c1 was tested, and the Potency was “inactive”. In the case of CCCNc1ccc2nnc(C)n2n1, the Potency is reported as “inactive”. In the case of COCC1CN(C(C)=O)CC12CCN(Cc1ccccc1OC)CC2 (stereo not drawn), the Potency is reported as “inactive”. With Cc1cc(-c2cn(C)c(=O)n3cc(COc4ccccc4)nc23)ccn1 the Potency was “inactive”. For O=C(O)CSCc1cccnc1, the Potency was “inactive”. With Cc1ccc(OCC(=O)Nc2ccc3oc(=O)ccc3c2)cc1C the Potency was “inactive”. For CC(C)c1nc2nccc(-c3ccc4c(c3)OCCCO4)n2n1, the Potency was 22.4 µM (active). COc1nc2nc(CCc3ccccc3)n(C)c2cc1-c1cncnc1 was tested, and the Potency was “inactive”. C[C@]1(CO)[C@H]2Cc3sc(NC(=O)C4CCCCC4)nc3[C@@H](CC(=O)NCc3cccs3)[C@]2(C)CC[C@H]1O was tested, and the Potency was “inactive”. O=C(CN1CCN(c2ccccc2)CC1)Nc1ccc(F)cc1 was tested, and the Potency was “inactive”. With CCCCn1cnc2c1c(=O)n(CC(=O)Nc1ccccc1C)c(=O)n2CCCC the Potency was “inactive”. O=C1CCN(C(=O)c2ccc3ccccc3n2)CCCCCCN1 was tested, and the Potency was “inactive”. O=C(NCc1ccc(Cl)cc1)c1cccn2nccc12 was tested, and the Potency was 35.5 µM (active). Cc1cccc(OC(C)C(=O)Nc2cc(-c3ccc(F)c(F)c3)no2)c1C (stereo not drawn) was tested, and the Potency was “inactive”. With COCc1cc(=O)n(CC(=O)NCc2ccc(C)cc2)c(N2CCOCC2)n1 the Potency was “inactive”. In the case of O=C(CCSc1nc2ccccc2s1)NCc1cc(F)cc(F)c1, the Potency is reported as “inactive”. In the case of CC(C)NC(=O)Cc1cccs1, the Potency is reported as “inactive”. In the case of CN(C)Cc1cccc(-c2cc(-c3ccncc3)c3cncn3c2)c1, the Potency is reported as 28.2 µM (active). With O=C(CN1CCN(Cc2ccc(Cl)cc2)C1=O)NCc1ccc(F)cc1 the Potency was “inactive”. In the case of COCc1nc2nccc(-c3ccccc3)n2n1, the Potency is reported as 31.6 µM (active). For Cn1c(=O)[nH]c(=O)c2c1ncn2CC(O)c1ccccc1 (stereo not drawn), the Potency was “inactive”. For Cn1ccnc1C(=O)N1CCC2(CC1)CN(c1ncccn1)CC2CO (stereo not drawn), the Potency was 22.4 µM (active). In the case of Cc1nc(Cc2nn3c(-c4cc(Cl)ccc4F)nnc3s2)cs1, the Potency is reported as “inactive”. In the case of Cn1cc(C(=O)N2CCN(C(=O)Cc3ccccc3)CC2)c2ccccc21, the Potency is reported as “inactive”. In the case of CCc1ccc(CNC(=O)C2CCN(c3nn4cc(-c5ccc(F)cc5)nc4s3)CC2)cc1, the Potency is reported as “inactive”.
